The first assay concerns the target ZNF512B. Description: pooled miR-30 sensor sort-seq; sequence = guide strand. To be noted: shRNA.
The sequence TAGTGTGGTAGTTGAGGCCGGC yielded a sensor-assay potency score (higher = more potent) of -0.21.
Still for that read-out and setting: then TTTTTCTTCCCTTCTGTCTTGT, with 0.00205; and TTTGGACTTGAACTGCTTCCGG, with 0.34.
The same measure, in the same setting: under TACTTGAGCCCGTAGATGCTGG stands -0.743; under TTGAAGGGCATCAAGCTTCTGC, 0.255.
Same read-out and setting: under TGAGTTTGGACACTTCACCCTC stands -0.0834.
In turn, TTGCTGACTCCCACCTTCCGGC returned a sensor-assay potency score (higher = more potent) of -0.809.
Regarding TTGCTGACCACAATGGGCCTGC, the sensor-assay potency score (higher = more potent) came out at 0.0376.
The same measure, in the same setting: under TTTCGTAACTGTCACAAGCTTT stands -0.797; under TTCGTAACTGTCACAAGCTTTG, -1.03.
Still for that read-out and setting: under TTGGACTTGAACTGCTTCCGGC stands -0.182.

The next assay addresses ZNF517. The assay is described as above. The settings on record: shRNA.
For the sequence TTCTGGTGCTGCAGCAGCCGGG, the sensor-assay potency score (higher = more potent) is -1.68.
Same read-out and setting: under TGCTCGTTGAGGGTGAACCTGC stands -1.07.
In the case of TTGTATCTGAACGCCTTGCCGC, the sensor-assay potency score (higher = more potent) is -1.19.
For the sequence TTCAGCGTGTAGCTCCTGCGGA, the sensor-assay potency score (higher = more potent) is -0.596.
On the same count and under the same terms, then TTCTCTGCAGAGGAGACTCCAT, with -1.52; and TTTGGCAACAAGAAAGCCTAGT, with 0.561.
The same measure, in the same setting: then TCGTTGAGGGTGAACCTGCGGC, with -0.629; and TTGTGAAGTACACAGCCACATC, with -1.38.
Take TCTTCCTGCAGAACCCTTGGGG: the sensor-assay potency score (higher = more potent) was -0.177.
On the same count and under the same terms, under TTGAGGGTGAACCTGCGGCAGA stands -1.5.
On the same count and under the same terms, under TCGTTCAGCGTGTAGCTCCTGC stands -0.267; under TCCTTGTGAAGTACACAGCCAC, -1.39.

The record behind these values is the OligoGym collection.
Note: reference of the scale not given here.
